Assay results published in PubChem BioAssay AID687001 (Broad Institute, 2013).
Potency and affinity values are given separately.

molecular target: Protein S100-A4 (Homo sapiens) (UniProt P26447); assay: human S100A4 peptide interaction inhibition curves – biochemical, fluorescence polarization, cherry-picked hits, dose response (AID 687001); settings: FP, S100A4/TAMRA-myosin IIA peptide binding; series mostly up to 11 µM; activity change, negative = inhibition: at the top concentration;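 note: 0% = DMSO neutral control wells and -100% = TFP positive control wells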
Sequence (P26447 whole entry, looked up): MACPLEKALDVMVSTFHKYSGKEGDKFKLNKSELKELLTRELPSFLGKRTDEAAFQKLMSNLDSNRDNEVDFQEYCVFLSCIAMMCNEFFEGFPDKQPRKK

Activity change, negative = inhibition, inactive:
O=C(NCCS(=O)(=O)NCCc1ccccc1)c1ccccc1 0.893%, CO[C@@H]1CN(C)C(=O)c2cc(NC(C)=O)ccc2OC[C@H](C)N(Cc2cncnc2)C[C@H]1C -1.37%, Cc1ccc2[nH]c(=O)c3cc(C(=O)NCCC(C)C)sc3c2c1 -0.619%, CC1(C(=O)Nc2cnc3ccccc3c2)CCN1Cc1cc2ccccc2o1 (centres undefined) 5.98%, CNC[C@@H]1Oc2ccc(NC(=O)Nc3cccc4ccccc34)cc2C(=O)N([C@H](C)CO)C[C@@H]1C 0.263%, Cn1cccc1C(=O)NNC(=O)c1ccccc1Br 1.23%, Cc1oc(-c2ccc(Cl)cc2)nc1CS(=O)CC(=O)NCCCN1CCN(Cc2ccccc2)CC1 (centres undefined) -3.78%, Cc1cc(C(=O)Nc2ccncc2)c2ccccc2n1 0.023%, O=C(CCN1CCCCC1)N[C@H]1CC[C@H](CCn2cc(-c3ccccc3)nn2)O[C@@H]1CO 0.877%, CCCCn1c(N)c(N(CC(C)C)C(=O)COc2cc(C)ccc2Cl)c(=O)[nH]c1=O 0.449%, Cc1noc(C)c1S(=O)(=O)N(C)C[C@@H]1Oc2ccc(NC(=O)C3CC3)cc2CC(=O)N([C@@H](C)CO)C[C@H]1C 8.79%, Cc1cc(Nc2cccc(F)c2)cc(=O)n1-c1cccc(F)c1 8.17%, O=c1[nH][nH]c(=O)c2nc(Nc3ccccc3)ncc12 -0.695%, C[C@@H]1CN([C@H](C)CO)C(=O)c2cc(NC(=O)Nc3ccc(C(F)(F)F)cc3)ccc2O[C@@H]1CN(C)C(=O)Nc1ccc(C(F)(F)F)cc1 0.398%, COc1cc(/C=C/C(=O)OCC(=O)N2c3ccccc3NC(=O)C2(C)C)cc(OC)c1OC 6.96%, O=C(C[C@H]1CC[C@@H]2[C@H](COC[C@@H](O)CN2C(=O)Nc2ccc(F)cc2)O1)NCCc1ccccc1 7.77%, COc1ccccc1CNC(=O)COC(=O)CSc1ccc(Cl)cc1 -3.44%, CC(=O)N1CCCCN2[C@@H](CO)[C@H](c3ccc(-c4cccc(C(=O)N(C)C)c4)cc3)[C@@H]2C1 20.4%, O=C1CC(C(=O)N2CCN(c3ccccn3)CC2)CN1Cc1ccccc1Cl (centres undefined) -1.18%, CNS(=O)(=O)c1ccc2c(c1)[nH]c(=S)n2C -20.7%, CN1c2ccc(-c3cccc(F)c3)cc2[C@H]2[C@H](CCN2C(=O)c2ccccc2F)[C@H]1CO 0.162% [at 10 µM], O=C1[C@H]2[C@@H](c3ccc(F)cc3)N3C(=O)N(c4cccc(Br)c4)C(=O)[C@@]3(Cc3ccccc3)[C@H]2C(=O)N1C1CCCCC1 -1.44%, COc1ccc(NC(=O)CN(C)C(=O)C2CC(=O)N(c3ccc4c(c3)OCCO4)C2)cc1 (centres undefined) 4.61%, COCC(=O)N1CC2(CCN(Cc3ccccc3Cl)CC2)c2c([nH]c3cc(OC)ccc23)[C@H]1CO 7.56%, COc1ccc(S(=O)(=O)NCC2CCCN(Cc3cccc(C(C)=O)c3)C2)cc1 (centres undefined) 10.8%, COc1ccc(NC(=O)N(C)C[C@H]2Oc3c(NC(=O)NC4CCCCC4)cccc3C(=O)N([C@H](C)CO)C[C@H]2C)cc1 0.755%, O=C(NCCOc1ccccc1)C1CCC(=O)N(CCCN2CCOCC2)C1 (centres undefined) -3.56%, O=C(COC(=O)Cc1ccc(Cl)c(Cl)c1)Nc1ccc2[nH]c(=O)[nH]c2c1 1.28%, NC(=O)c1nsc(C(=O)N(c2ccccc2F)C(C(=O)NCc2ccccc2)c2ccc(O)cc2)c1N (centres undefined) 4.16%, C[C@@H]1CCCCO[C@@H](CN(C)C(=O)Nc2cccc3ccccc23)[C@H](C)CN([C@@H](C)CO)C(=O)c2cc(NC(=O)C3CCCCC3)ccc2O1 17.6%, Cc1cc(Br)ccc1NC(=S)NC1CCCC1 0.376%, CC1Cc2ccccc2N1NC(=O)c1ccc(Cl)c(S(N)(=O)=O)c1 (centres undefined) -3.85%, S=c1[nH]c(-c2ccccc2)cn1-c1ccccc1 -5.04%, COc1ccc(C#Cc2ccc([C@H]3[C@H]4CN(C(=O)Nc5ccccc5)CCCCN4[C@H]3CO)cc2)cc1 21.1%, CC(C)c1ccc(/C=N/n2c(COc3ccccc3)n[nH]c2=S)cc1 -2.63%, Cc1ccc(C2=N/C(=C\c3ccc(F)cc3)C(=O)N2)cc1 -3.9%, C[C@@H]1CN([C@@H](C)CO)C(=O)c2cc(NC(=O)CCC(F)(F)F)ccc2O[C@@H]1CN(C)C(=O)Nc1ccc(F)cc1 0.783%, COc1ccc2c(c1OC)C(=O)N1N=C(c3ccc(Cl)cc3)CC21 (centres undefined) 0.647%, O=C(c1cc2c(s1)-c1ccccc1S(=O)(=O)C2)N1CCN(Cc2ccccc2)CC1 3.56%
